Compound activity (PubChem BioAssay)
Lmaj promast = reduces viability of Leishmania major promastigotes; resazurin fluorescence viability; inhibition, % at 10 µM; 200,000 compounds, 9% hits; AID 1063; in the data active = inhibition above about 50%;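 also: promastigotes grown with compound for 44 hours at 28 °C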
INS promoter inh = TRM-6 insulin promoter activity inhibition; TRM-6 cells (human fetal islet line), insulin promoter-eGFP reporter, imaging; reporter expression induced with tamoxifen; inhibition, % at 2 µM; 130,000 compounds, 0.9% hits;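 active = inhibition above the mean plus 3 SD, with well images judged a real hit on visual review, cut at about 60% in these data, passing the limit was not always enough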
HCT116 bCat-KO = beta-catenin-lacking colon tumor cell growth suppression; viability, % at 10 µM; HCT116 beta-catenin knockout viability, CellTiter-Glo, 60 h; hits give low values; 140,000 compounds, 1.5% hits; AID 818;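 active = viability at or under a set limit, the compound median less 4 SD, cut at about 6% in these data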;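 also: 0% = Hyamine 1622 control at 20 µM and 100% = untreated cell control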
Ins promoter up = MIN6 insulin promoter up-regulation. 190,000 compounds, 0.3% hits. MIN6 insulin promoter-GFP reporter, high-content imaging; hits give high values. z-score at 5 µM;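 active = z-score above 3 at 5 µM with at least 500 cells counted in the well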
HCT116 PTEN-null = PTEN-deleted cell growth suppression. HCT116 PTEN-null viability, CellTiter-Glo, 60 h; hits give low values. viability, % at 10 µM. 140,000 compounds, 1.2% hits. AID 827;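 active = viability at or below a set limit, 4 SD under the median of all tested compounds, cut at about 3.7% in these data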;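 also: PTEN knockout HCT116 line with beta catenin targeted HCT116 as companion control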
Autophagy mod = modulators of autophagy. MEF GFP-LC3 puncta imaging; test concentration mostly 10 µM. calls only at 10 µM (by protocol). 190,000 compounds, 0.98% hits. AID 463193;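 active = percentage of spot-positive cells more than 3 SD above its plate mean, without a fluorescence outlier flag or 80% toxicity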;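 also: spot-positive cell cutoff set from DMSO-treated cells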
* hit, by the source's call; i = inactive; . = no result given; + = active, no number. An excerpt weighted towards active compounds, which were near 9.6% of everything screened.

SMILES | Lmaj promast | INS promoter inh | HCT116 bCat-KO | Ins promoter up | HCT116 PTEN-null | Autophagy mod
CCOc1cc(CNCCCN2CCOCC2)cc(Br)c1OCc1ccccc1Cl | 101* | -114 | . | -2.9 | . | i
COCCSc1nnc(NC(=O)C2CCCO2)s1 (configuration not stated) | -4 | . | 101 | -0.05 | 101 | i
O=C(Nc1cccc(N2CCCC2)c1)c1cccs1 | 86* | 52 | 89 | -0.55 | 77 | i
CCCCC1CCC(C(=O)Nc2ccccc2)CC1 (configuration not stated) | -8 | 9 | 98 | 0.34 | 90 | i
CS(=O)(=O)n1nc(-c2cccnc2)nc1NCc1ccccc1 | 3 | 50 | . | -0.26 | . | i
Cc1ccc(NC(=O)CCN2CCN(C/C=C/c3ccccc3)CC2)cc1 | 94* | -14 | 86 | -0.09 | 78 | i
CN1CCN(C(=O)Nc2ccc3c(c2)N(C)C(=O)c2ccccc2S3)CC1 | 98* | -11 | . | -0.04 | . | i
Cc1cc(C2=NNC(=NC3CC3)SC2)c(C)n1-c1ccccc1F | 77* | 19 | 42 | -2.9 | 20 | i
Cc1cc(-c2nnc3n2N=C(c2ccc(-c4ccccc4)cc2)CS3)n[nH]1 | 66* | . | 19 | 0.96 | 3.1* | i
COC(=O)C1CCN(CC(=O)Nc2ccccc2Sc2ccccc2)CC1 | 52* | . | . | 1.5 | . | i
O=C(c1nnsc1S(=O)(=O)c1ccc(Cl)cc1)N1CCOCC1 | 100* | . | . | 0.28 | . | i
CC(=O)Nc1ccc(NC(=O)CN(c2ccc(F)cc2)S(=O)(=O)c2ccc3c(c2)OCCO3)cc1 | 21 | 19 | 83 | . | 79 | i
COC(=O)C(C(C)=O)C1=C/C(=N\S(=O)(=O)c2ccc(C)cc2)c2ccccc2C1=O (configuration not stated) | 48 | -47 | 94 | -0.31 | 93 | i
O=C(O)c1cccc(NC2=C(Cl)C(=O)c3ccccc3C2=O)c1 | 66* | 9 | . | 0.39 | . | i
COc1n[nH]c(C(=O)Nc2nc3ccccc3s2)c1[N+](=O)[O-] | 70* | . | . | -0.47 | . | i
CC(=O)OC(C(=O)NCc1ccc(F)cc1)c1ccccn1 (configuration not stated) | -3 | 24 | 87 | 3.9* | 91 | i
COc1cc(OC)cc(C(=O)N[C@H](C(=O)OCC(=O)Nc2ccc(C)cc2C)C(C)C)c1 | 3 | -8 | 88 | 0.28 | 83 | i
O=C(COc1ccccc1O)N1CCN(C(=O)c2ccco2)CC1 | -4 | -36 | 96 | . | 108 | i
O=C(COC(=O)c1cc(C(F)(F)F)cc(C(F)(F)F)c1)NCc1ccc(Cl)cc1 | 50* | -9 | 83 | 0.67 | 99 | i
CCOC(=O)N1CCN(CC(O)COC2CC(C)CCC2C(C)C)CC1 (configuration not stated) | 95* | -400 | 85 | -0.52 | 88 | i
COc1cc(C(c2sc3nc(C)nn3c2O)N2CCc3ccccc3C2)cc(OC)c1OC (configuration not stated) | -4 | 0 | 94 | 0.62 | 95 | i
O=C(Cn1cc(C(F)(F)F)cc(Cl)c1=O)NCCc1ccc(Cl)cc1Cl | . | . | . | -0.56 | . | .
CCOC(=O)c1cnn(-c2ccc(Cl)cc2)c1C1CCN(C(=O)OC(C)(C)C)CC1 | 6 | -16 | 78 | -0.21 | 80 | i
COc1ccc(CN2CCCCC2c2cccnc2)c(OC)c1C (configuration not stated) | 70* | . | . | -0.5 | . | i
Cc1ccc(S(=O)(=O)NCCC(=O)N2CCCCC2)cc1 | -4 | . | . | -0.72 | . | i
SMILES | Lmaj promast | INS promoter inh | HCT116 bCat-KO | Ins promoter up | HCT116 PTEN-null | Autophagy mod
CCOC(=O)C1(Cc2ccccc2C(F)(F)F)CCN(CC2CC2)CC1 | 57* | . | . | -0.15 | . | i
CC1(C)CC(=O)C2=C(C1)N(c1ccc(F)cc1)C(=O)CC2c1ccccc1 (configuration not stated) | 4 | -58 | 82 | 0.36 | 105 | i
COc1ccc(CNC(=S)Nc2ccc3nc(N4CCN(C)CC4)cc(C)c3c2)cc1 | 19 | . | . | 0.48 | . | i
Cc1ccc(Sc2ncccc2C(=O)O)c(C)c1 | -1 | 54 | 96 | 0.33 | 100 | i
Cc1[nH]c2ccccc2c1CN1CCC(Cc2ccccc2)CC1 | 100* | -20 | . | -1.8 | . | i
O=C(N/N=C/c1ccc(Cl)cc1)c1sccc1OCc1ccc(F)cc1 | 85* | . | 6.0* | 0.4 | 6 | i
CC(C(=O)Nc1ccc(C(=O)O)cc1)N1C(=O)c2ccccc2C1=O (configuration not stated) | -5 | . | 94 | 0.53 | 89 | i
COc1cccc(NC(=S)N2CCCC2)c1 | 76* | 19 | 94 | 0.51 | 95 | i
Cc1oc2c(CN3CCCC3)c(O)ccc2c(=O)c1-c1ccccc1 | 5 | 10 | 86 | 1.3 | 94 | i
CCOc1cc(CNCC(C)C)cc(Cl)c1OCc1ccccc1 | 89* | -14 | . | 0.63 | . | i
COc1ccccc1NC(=O)CC(=O)CSc1nnc(-c2ccc(C)cc2)n1-c1ccccc1 | 72* | 39 | 92 | 1.3 | 102 | i
CCc1cccc(CC)c1NC(=O)Cn1c(-c2ccc(F)cc2)noc1=O | 3 | -35 | . | . | . | i
Cc1ccc(N2C(=O)NC(C(F)(F)F)(C(F)(F)F)C3=C2CC(C)(C)CC3=O)cc1 | 51* | 19 | 91 | 0.48 | 89 | i
CN(C)c1ccc(N=C/C=C2\N(C)c3ccccc3C2(C)C)cc1 | 101* | -6 | 64 | . | 63 | i
CC(C)Cn1c(N)c(C(=O)COC(=O)c2ccc(Cl)cc2)c(=O)n(C)c1=O | 18 | -28 | . | -0.25 | . | i
CC1CCN(C(=O)CNS(=O)(=O)c2ccc(Br)s2)CC1 | -2 | 8 | 97 | 3.4* | 96 | i
COc1ccc(N(C)S(=O)(=O)c2cccc(C(=O)Nc3nc4ccccc4[nH]3)c2)cc1 | 47 | 71* | . | -3.1 | . | i
Cc1cccc(Nc2nc(N)c([N+](=O)[O-])c(N3CCCC(C)C3)n2)c1 (configuration not stated) | 20 | . | 9 | -2 | 2.8* | i
CC1=NN(c2ccccc2)C(=O)/C1=C/C=C/C=C/N(C)C | -2 | -47 | . | . | . | i
COc1ccc2ncc(S(=O)(=O)c3ccccc3)c(N3CCN(c4ccccc4)CC3)c2c1 | 99* | 25 | 68 | 1.4 | 62 | i
CCCOc1ccccc1NC(=O)c1ccc(N)cc1 | 15 | -16 | 103 | -0.1 | 101 | i
CCOc1ccc(S(=O)(=O)n2cc(-c3ccccc3)c(N)n2)cc1 | -5 | 38 | 77 | -0.26 | 87 | i
Cc1cc(N)n2nc(-c3ccccc3)cc2n1 | 55* | 42 | 70 | -0.14 | 74 | i
COc1ccccc1NS(=O)(=O)c1cccc(NC(=O)c2sc3ccccc3c2Cl)c1 | 95* | . | . | -0.88 | . | i
Cc1ccc(NC(=O)Cn2c(=O)oc3ccccc32)cc1 | -8 | . | . | 0.32 | . | i
